Screening data (PubChem)
CYP2C9 act: increases human cytochrome P450 2C9 activity; activation factor at 5 µM; 96,000 compounds, 1.4% hits; recombinant CYP2C9, luciferin-H conversion, luminescence; hits give high values; factor 1 = untreated enzyme, 0 = blocked; P11712; AID 1024;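 active = activation factor of 2 or more for CYP2C9 at a 5 µM dose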
CYP2C9 inhib: blocks human cytochrome P450 2C9 | AID 777 | P11712 | 96,000 compounds, 20% hits | inhibition, % at 5 µM | CYP2C9 Supersomes, luciferin-H conversion, luminescence;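 active = blocking of liver enzyme CYP2C9 beyond about 50% at 5 µM, limit read from the data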
PLAP activator: activators of human placental alkaline phosphatase; P05187; purified PLAP enzyme, luminescent substrate read-out; hits give high values; activation fold at 20 µM; 96,000 compounds, 1.2% hits; AID 696; in the data active = activation fold above about 2
Target sequence (P05187 whole entry, looked up): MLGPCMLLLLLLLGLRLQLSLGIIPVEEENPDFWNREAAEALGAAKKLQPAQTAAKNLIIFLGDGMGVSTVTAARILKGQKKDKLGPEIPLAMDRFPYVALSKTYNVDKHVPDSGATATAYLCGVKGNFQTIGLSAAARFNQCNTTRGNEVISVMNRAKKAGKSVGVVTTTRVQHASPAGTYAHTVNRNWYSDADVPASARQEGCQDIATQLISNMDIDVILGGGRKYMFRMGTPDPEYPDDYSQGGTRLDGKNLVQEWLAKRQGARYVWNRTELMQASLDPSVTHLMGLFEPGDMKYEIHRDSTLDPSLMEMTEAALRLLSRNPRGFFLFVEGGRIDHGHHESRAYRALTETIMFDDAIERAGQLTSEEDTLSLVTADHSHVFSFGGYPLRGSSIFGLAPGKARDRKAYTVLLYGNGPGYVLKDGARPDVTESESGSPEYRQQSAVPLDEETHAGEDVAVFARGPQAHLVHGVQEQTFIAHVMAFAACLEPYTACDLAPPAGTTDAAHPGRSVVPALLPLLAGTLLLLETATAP
CYP2C19 activ: activators of human cytochrome P450 2C19. recombinant CYP2C19, luciferin-H EGE luminescence; hits give high values; 0 = fully inhibited enzyme, 1 = untreated enzyme. activation factor at 5 µM. 96,000 tested, under 10 active. AID 1025;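 active = activation factor of at least 2 at 5 µM in the primary screen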
CYP2C19 inhib: inhibitors of human CYP2C19 | 96,000 compounds, 21% hits | P33261 | inhibition, % at 5 µM | CYP2C19 Supersomes, luciferin-H EGE luminescence, 30 min;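 active = CYP2C19 inhibition above a set limit at 5 µM in the primary screen, cut at about 50% in these data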
Each line names hits and unclear results; the compound was inactive in the other large screens. A selection: hits, their analogues and other compounds. The true share with any hit is near 31%.

CCOC(=O)c1c(C)[nH]c(C(=O)COC(=O)CCC2CCCC2)c1C	CYP2C9 inhib 82.4
CC1CCCCC1n1c(=S)[nH]c2ccccc2c1=O (stereo not given)	CYP2C19 inhib 72
CC(Oc1ccc(Cl)cc1Cl)C(=O)N/N=C1\CCCc2ccccc21 (stereo not given)	CYP2C9 inhib 60
CC(C)C1N(C(=O)CN2CCCC2)CCN1S(=O)(=O)c1ccccc1 (stereo not given)	none
COc1ccc(NC(=O)c2oc3ccccc3c2NC(=O)c2ccco2)c(OC)c1	none
CCOC(=O)c1cc2c(c(CSc3nc4ccccc4c(=O)n3Cc3ccco3)c1)OCOC2	CYP2C9 inhib 67
Cn1c(NCc2ccco2)nc2c1c(=O)n(Cc1ccc(Cl)c(Cl)c1)c(=O)n2C	CYP2C9 inhib 69, CYP2C19 inhib 60
COc1cc(C(=O)Nc2ccc(S(=O)(=O)Nc3nccc(C)n3)cc2)cc(OC)c1OC	none
Cc1ccc(NC(=O)c2cc(N3C(=O)C4CC=CCC4C3=O)ccc2N2CCOCC2)cc1Cl (stereo not given)	none
CCOc1ccc(Nc2nc(NCCN3CCOCC3)nc(OC)n2)cc1	none
Nc1ccc(Oc2ccc3nc(-c4ccccc4)c(-c4ccc([N+](=O)[O-])cc4)nc3c2)cc1	CYP2C9 inhib 56
O=C(O)CSc1nc2ccccc2[nH]1	none
O=C(CCCn1nnc(-c2cccnc2)n1)c1ccc(F)cc1	CYP2C9 inhib 52.7, CYP2C19 inhib 75.6
CC(C)(C)c1ccc(OCC(=O)NCCN2CCCC2)cc1	none
O=C1C2CC=CCC2C(=O)N1c1n[nH]c(-c2ccccc2)n1 (stereo not given)	CYP2C9 inhib 92.5, CYP2C19 inhib 79.6
Cc1cccc(NC(=O)C2CCN(c3nccc(C)n3)CC2)c1	CYP2C19 inhib 70.0
O=[n+]1c2c(n([O-])c3ccccc31)CCCC2	none
CN(C)C1NC(=O)c2cc(-c3ccccc3)sc2N1 (stereo not given)	none
S=c1[nH]nc(C2COc3ccccc3O2)o1 (stereo not given)	none
Cc1ccccc1NC(=O)CCn1c(=O)oc2ccccc21	none
CC(=O)c1c(C)[nH]c(C(=O)CSc2nnc(-c3cccs3)n2Cc2ccccc2)c1C	CYP2C9 inhib 72.2, CYP2C19 inhib 72.8
CC(=O)c1c(C)[nH]c(C(=O)N2c3ccccc3CC2C)c1C (stereo not given)	CYP2C9 inhib 78.0, CYP2C19 inhib 77.3
CC(=O)c1cccc(NC2c3ccccc3C(=O)N2Cc2ccc3c(c2)OCO3)c1 (stereo not given)	CYP2C9 inhib 61
CCN(CC)CCN1C(=O)C(O)=C(C(C)=O)C1c1ccccc1 (stereo not given)	none
COc1ccc(N2CCN(C(=O)CSc3nnc(Cn4nnc5ccccc54)n3C)CC2)cc1	none
COc1ccc2c(c1)OC(O)(C(F)(F)F)CC2=O (stereo not given)	none
CCc1cc([N+](=O)[O-])cc(CC)c1N	CYP2C19 inhib 55.2
C=CCn1c(SCC(=O)NCc2ccc3c(c2)OCO3)nc2scc(-c3ccccc3)c2c1=O	CYP2C9 inhib 54
Cc1ccc2c(c1)c1c3n2CC(=C2C(=O)OC(C)(C)OC2=O)NC3CCC1 (stereo not given)	CYP2C9 inhib 81.0
S=C(Nc1ccccc1)Nc1ccc(Cl)cc1Cl	CYP2C19 inhib 58
CCOC(=O)c1ccc(NS(=O)(=O)N2CCCCCC2)cc1	CYP2C9 inhib 67.5
COc1cc(C(=O)COC(=O)CNC(=O)C2CCCCC2)cc(OC)c1OC	none
Cc1cn(S(=O)(=O)c2ccc(Br)c3ccccc23)cn1	none
c1ccc(C(c2nnnn2Cc2cccs2)N2CCN(C3CCCC3)CC2)cc1 (stereo not given)	none
CC(C)C(O)(C#CCN1CCCC1)c1ccccc1 (stereo not given)	CYP2C19 inhib 50
O=C(NNC1=NCCC1)c1ccc(Br)cc1	none
COC(=O)c1[nH]c2ccc(Cl)cc2c1NC(=O)Oc1ccccc1	none
Cc1ccc(OCC(=O)NNC(=O)C2CCN(c3ncccn3)CC2)cc1	PLAP activator 2
CCn1c(NCc2ccc3c(c2)OCO3)nc2ccccc21	CYP2C19 inhib 73
CC(Oc1ccc2oc(-c3ccccc3)c(C(=O)O)c2c1)C(=O)O (stereo not given)	none
CCOC(=O)c1cccnc1SCC(=O)NCc1ccccc1	CYP2C9 inhib 91.5, CYP2C19 inhib 97.7
O=C(CN(c1ccc2c(c1)OCCO2)S(=O)(=O)c1ccccc1)NCc1ccco1	CYP2C9 inhib 61.5, CYP2C19 inhib 70.7
Cc1ccc(S(=O)(=O)N2CCC(C(=O)NCc3ccccc3Cl)CC2)cc1	none
Cc1cc(C)c(NC(=O)C(C)Sc2nc3ccc(N4C(=O)c5ccccc5C4=O)cc3s2)c(C)c1 (stereo not given)	none
Cc1cc(C)cc(NC(=O)CSc2nc3c(c(=O)n2C)SC(C)C3)c1 (stereo not given)	none
CN(C)c1ccnc(Oc2ccccc2)c1C#N	none
COC(=O)Cn1c(CN2CCOCC2)nc2c1c(=O)[nH]c(=O)n2C	none
Cc1cc(C)c(S(=O)(=O)Nc2ccc(O)cc2)cc1C	CYP2C19 inhib 97.0
O=C(CC1C(=O)NCCN1C(=O)Nc1ccccc1)Nc1ccc2c(c1)OCO2 (stereo not given)	none
O=C(Nc1ncnc2sc3c(c12)CCCCC3)c1ccccc1	CYP2C19 inhib 51.3
OC(Cn1cncn1)c1ccc(Cl)cc1 (stereo not given)	CYP2C9 inhib 58.2, CYP2C19 inhib 95.1
Cc1ccc(SCCNC(=S)Nc2cc(C)cc(C)c2)cc1	CYP2C19 inhib 51
CO/N=C(/CNC(=O)c1cccc(Cl)c1)c1ccc(Cl)cc1	CYP2C9 inhib 68, CYP2C19 inhib 92
CNCc1ccccc1OCC(=O)Nc1ccccc1OC	CYP2C19 inhib 64
CCOC(=O)Nc1ccc2c(c1)Nc1ccccc1S2	none
COc1ccc(NS(=O)(=O)c2cc(C(=O)O)ccc2C)cc1	none
CCN(CC)c1ccc(-n2cc3c(=O)n(C)c(=O)n(C)c3c2)cc1	none
CCCCN(C)CCNC(=O)c1ccc2c(c1)NC(=O)C(N1CCCCC1)S2 (stereo not given)	none
COc1ccc(OCc2nnc(SCC(=O)N3CCCc4ccccc43)n2-c2ccc(C)cc2)cc1	CYP2C9 inhib 86.9, CYP2C19 inhib 61.6
CC1CCc2nn(CC(=O)NCc3ccc(F)cc3)cc2C1 (stereo not given)	CYP2C19 inhib 89.7
COc1ccc(Cn2c(C)c(C)c(C#N)c2NC(=O)Nc2cccc(Cl)c2)cc1	none
CCC(=O)Nc1nonc1-c1nc2ccccc2n1CC(C)C	CYP2C9 inhib 66.0
COC(=O)c1[nH]c2cc(OC)ccc2c1NC(=O)c1nonc1C	none
O=C(NCc1ccc(F)cc1)C1CCCN(S(=O)(=O)c2cccnc2)C1 (stereo not given)	none
Cc1nc(NCCCn2ccnc2)c2oc3ccccc3c2n1	CYP2C9 inhib 95.8, CYP2C19 inhib 84.7
Cc1ccc(C(=O)ON=C2CCN(c3ccc([N+](=O)[O-])cc3)CC2)cc1	none
CCOC(=O)c1cc2sc(C)cc2n1CC(=O)N1CCN(C(=O)c2ccco2)CC1	none
CCC(C(=O)Nc1nc(C)cs1)c1ccccc1 (stereo not given)	none
CN(C)c1ccc2c(c1)OC(N)=C(C#N)C2c1cccc(F)c1 (stereo not given)	CYP2C9 inhib 80, CYP2C19 inhib 92
